target: Voltage-gated potassium channel subunit beta-2 (Rattus norvegicus) (UniProt P62483); assay: inhibitors of rat Kvbeta2 reductase activity – biochemical, NADPH fluorescence, primary screen (AID 622); conditions: recombinant KvBeta, 4-cyanobenzaldehyde reduction, at 10 µM, stronger effect = higher value;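 also: slope of raw intensity against log time taken from 70 to 1610 s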
Sequence (P62483 whole entry, looked up): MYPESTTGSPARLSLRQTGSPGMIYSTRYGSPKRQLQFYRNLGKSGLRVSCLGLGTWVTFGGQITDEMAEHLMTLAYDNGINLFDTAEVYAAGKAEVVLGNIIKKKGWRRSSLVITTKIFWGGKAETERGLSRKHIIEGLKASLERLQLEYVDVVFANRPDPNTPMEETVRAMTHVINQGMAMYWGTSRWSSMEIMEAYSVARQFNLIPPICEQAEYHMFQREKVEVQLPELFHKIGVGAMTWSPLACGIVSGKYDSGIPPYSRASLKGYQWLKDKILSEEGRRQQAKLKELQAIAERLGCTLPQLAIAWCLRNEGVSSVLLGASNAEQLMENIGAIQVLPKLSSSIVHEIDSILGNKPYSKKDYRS

Fluorescence slope, inactive:
O=C(Cc1ccc(S(=O)(=O)N2CCCC2)s1)Nc1nc2c(s1)CCCC2 -0.574
Cn1nnnc1SCC(=O)NCc1ccco1 -0.443
COc1cc(Cn2c(C(=O)O)cc3sccc32)cc(OC)c1OC -0.562
CCOCCCNC(=O)CCNS(=O)(=O)c1ccc(C)cc1 -0.411
COc1ccc2c(c1)CCc1c(C(=O)N3CCCc4ccccc43)noc1-2 -0.459
COc1ccc(OC)c(NC(=O)C2CCN(c3cc(-c4ccccc4)nc4ncnn34)CC2)c1 -0.528
CC(C)C12CN3CC(C(C)C)(CN(C1)C3c1ccc3c(c1)OCO3)C2=O (stereo not drawn) -0.304
C/C(CC(O)(/C=N/O)c1ccccc1)=N\O (stereo not drawn) -0.569
CCCCc1oc2ccccc2c1C(=O)c1cc(I)c(OCCN(CC)CC)c(I)c1 -0.467
Cn1cc(C(=O)NC2CCCCCCC2)c(=O)c2cc(S(=O)(=O)N3CCCC3)ccc21 -0.319
Cc1ccc(C2C(C#N)=C(N)Oc3cc4c(cc32)OCO4)cc1 (stereo not drawn) -0.541
CN(C)S(=O)(=O)c1ccc(C(=O)N2CCC(c3nc4ccccc4o3)CC2)cc1 -0.427
O=C(CN1CCC(n2nnc3cc(F)ccc32)CC1)Nc1ccc2c(c1)CCC2 -0.364
CCOC(=O)CSc1nnc(CNC(=O)c2cccs2)n1-c1cc(OC)ccc1OC -0.545
Cc1cnc(C(=O)NCCc2ccc(S(=O)(=O)NC(=O)NC3CCCCC3)cc2)cn1 -0.474
O=C(CCn1c(=O)sc2ccccc21)NC1=NCCS1 -0.464
Cc1ccc(C(C)C)c(OCCCN2CC(C)OC(C)C2)c1 (stereo not drawn) -0.243
COc1cccc(-c2cc(C(=O)Nc3cc(OC)c(OC)c(OC)c3)no2)c1 -0.511
O=C1NC(c2ccccc2)(C(F)(F)F)SC2=NCCCN12 (stereo not drawn) -0.482
O=C(CP(=O)(CO)CO)c1ccc(Cl)cc1 -0.536
CC(C)[N+]1(C)[C@@H]2CC[C@H]1CC(OC(=O)C(CO)c1ccccc1)C2 (stereo partly drawn) -0.497
CCC(=O)N1CCc2cc(Br)cc(S(=O)(=O)CCC(=O)NCC3CCCO3)c21 (stereo not drawn) -0.312
COc1cc(OC)cc(-c2nc3nc(C)c(CCC(=O)O)c(C)n3n2)c1 -0.522
CCOC(=O)C(CC)(CCC(=O)O)c1csc(N)n1 (stereo not drawn) -0.518
O=C1CC(=O)N(Cc2cccs2)C(=O)N1 -0.632
COc1cccc(-c2cc3nc4c(c(N5CCC6(CC5)OCCO6)n3n2)CCCC4)c1 -0.401
Nc1nc(C(=O)N2CCOCC2)nn1S(=O)(=O)c1ccc(Cl)cc1 -0.59
O=C(Nc1ccc2c(c1)OCO2)C1CCCN1C(=O)Nc1ccccc1F (stereo not drawn) -0.418
CCOc1cccc(OCCOCCN2CCCC2)c1 -0.229
COc1cccc(C(=O)Nc2cnc(NC(=O)c3ccco3)cc2C)c1 -0.567
CC(C)(C)c1cc(C(=O)O)nn1-c1ccccc1 -0.482
COc1ccccc1OCCn1c(=O)sc2ccccc21 -0.477
COC(=O)c1c(C(=O)OC)n(CCCN)c2ccc(C)cc12 -0.495
COc1ccc(OCc2nc(N)nc(Nc3cccc(C)c3C)n2)cc1 -0.446
N=c1c(C(=O)NCc2ccc(F)cc2)cc2c(=O)n3ccccc3nc2n1CCCN1CCOCC1 -0.374
Cc1cc(NC(=O)COc2ncnc3sc(C)c(C)c23)no1 -0.568
CCOC(=O)c1ccc(COC(=O)CCc2nc3ccccc3[nH]c2=O)o1 -0.546
COc1ccc(N2CCN(c3oc(COc4ccccc4)nc3C#N)CC2)cc1 -0.602

Source: PubChem BioAssay
